High-throughput results as filed in PubChem.
KCNQ2 enhance: enhances the rat KCNQ2 potassium channel; actives 0.54% (n = 310,000); O88943; AID 2239; CHO-K1 KCNQ2, FluxOR thallium flux fluorescence; hits give high values; B-score at 10 µM;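 active = fluorescence ratio B-score at least 3 SD of library B-scores, with initial fluorescence B-score within 3 of them, cut at about 5.3 in these data; same plate scores as AID 2156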;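 also: B-score of peak minus minimum over baseline fluorescence ratio after K+ and Tl+ stimulus; positive B-score means potentiation of KCNQ2 with more thallium influx and brighter signal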
KCNQ2 inh: inhibitors of rat KCNQ2 potassium channel. CHO-K1 KCNQ2, FluxOR thallium flux, 20 min; hits give low values. B-score at 10 µM. actives 1.1% (n = 310,000). AID 2156;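 active = fluorescence ratio B-score at most minus 3 library SDs, with starting brightness B-score within 2 library SDs, cut at about -5.5 in these data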
Kir21 conf inh: confirmation of mouse Kir2.1 potassium channel inhibitors | shares compounds with KCNQ2 enhance | Kir2.1-expressing cells, FluxOR thallium flux fluorescence; hits give low values | Tl flux remaining, % of negative control (hits give low values), % at 10 µM | actives 41% (n = 2,300);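 active = Primary-screen hit whose thallium flux fell at least 3 control SD below untreated wells in both duplicates, with normal baseline fluorescence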
Target sequence (P35561 whole entry, looked up): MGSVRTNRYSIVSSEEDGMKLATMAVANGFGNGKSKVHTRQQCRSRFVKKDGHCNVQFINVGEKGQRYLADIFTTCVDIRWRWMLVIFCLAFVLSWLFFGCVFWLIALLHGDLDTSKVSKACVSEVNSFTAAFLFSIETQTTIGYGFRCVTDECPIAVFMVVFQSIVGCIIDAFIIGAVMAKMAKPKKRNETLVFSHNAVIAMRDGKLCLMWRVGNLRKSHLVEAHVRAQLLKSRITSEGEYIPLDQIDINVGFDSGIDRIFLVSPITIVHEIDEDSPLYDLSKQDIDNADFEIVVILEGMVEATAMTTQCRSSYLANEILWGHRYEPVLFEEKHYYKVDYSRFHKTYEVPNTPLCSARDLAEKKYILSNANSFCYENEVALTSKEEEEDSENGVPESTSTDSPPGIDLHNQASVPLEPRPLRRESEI
HEK293 Tl flux: counter-screen for Kir2.1 inhibitors: effect in parental HEK293 cells; FluxOR signal as % of negative control (100 = no effect), % at 10 µM; shares compounds with KCNQ2 enhance; AID 2105; FluxOR thallium flux fluorescence; 0% = unstimulated blank wells; actives 19% (n = 2,300);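 active = dye signal at least 3 control SD above or below untreated wells in both duplicates, raw fluorescence within 3, either direction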;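 also: percent is based on the flux ratio of peak minus minimum fluorescence over baseline F0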
CHO-K1 ctr: counter-screen for KCNQ2 potentiators: effect in parental CHO-K1 cells; shares compounds with KCNQ2 enhance; FluxOR thallium flux fluorescence; zero = vehicle mean+3SD, 100% = vehicle-minus-blank window; activity increase over 3SD of controls, % at 10 µM; actives 43% (n = 1,200);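 active = signal rise of at least 3 SD above the untreated control mean, in both duplicate wells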;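 also: counter screen of KCNQ2 potentiator hits so any rise reflects channel-independent effects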
KCNQ1 pot spec: human KCNQ1 counter-target activity of KCNQ2 potentiators; actives 28% (n = 1,200); activation over 3SD threshold, % at 10 µM; AID 2283; shares compounds with KCNQ2 enhance; CHO KCNQ1 stable, FluxOR thallium flux fluorescence; beyond 3SD, as % of vehicle-control signal;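 active = fluorescence ratio rise of at least 3 SD of vehicle wells above their mean, in both replicate wells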
KCNQ2 pot conf: confirmation of rat KCNQ2 potassium channel potentiators | AID 2287 | potentiation, less the hit threshold, % at 10 µM | CHO-KCNQ2 cells, FluxOR thallium flux fluorescence | shares compounds with KCNQ2 enhance | actives 68% (n = 1,200);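 active = fluorescence ratio rising 3 SD or more over the vehicle control mean in both replicates, plus primary screen hit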;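 also: peak minus minimum thallium fluorescence divided by baseline after K/Tl stimulus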
Kir21 spec: mouse Kir2.1 off-target activity of KCNQ2 potentiators. HEK293 Kir2.1, FluxOR thallium flux fluorescence. shares compounds with KCNQ2 enhance. actives 2% (n = 1,200). activity over 3SD threshold, % at 10 µM;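 active = fluorescence ratio rise of at least 3 SD above the vehicle-control mean, seen in both replicates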
KCNQ2 W236L MoA: potentiates the retigabine-insensitive rat KCNQ2 W236L mutant channel; shares compounds with KCNQ2 enhance; CHO KCNQ2-W236L, automated patch clamp current; current increase over 3SD of negative controls (%), hits give high values, % at 25 µM; actives 10% (n = 940);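 active = current increase at least 3 SD of the untreated controls above them in both duplicate recordings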
Hits are given with their value; n = inactive; x = no result shown. Rows were chosen to be rich in hits. Some 1.6% of all compounds tested hit in one or more screens of this group.

SMILES | KCNQ2 enhance | KCNQ2 inh | Kir21 conf inh | HEK293 Tl flux | others
CC(NC(=O)c1ccc(F)cc1Cl)C1CC2CCC1C2 (stereo not given) | x | n | x | x
CCOC(=O)C1CCN(Cc2cccc(Oc3ccccc3)c2)CC1 | x | n | 27.0% | n
CC(=O)N1CCc2c(sc3c2c(=O)n(Cc2ccccc2)c(=O)n3CC(=O)NCC2CCCO2)C1 (stereo not given) | x | n | x | x
Cc1ccc(Cl)cc1NC(=O)C1CC1c1ccccc1 (stereo not given) | 6.21 | n | n | n | CHO-K1 ctr=n;KCNQ1 pot spec=n;KCNQ2 pot conf=n;Kir21 spec=n;KCNQ2 W236L MoA=n
COCc1cnc(C)nc1N | x | n | x | x
CC(NC(=O)/C=C/c1ccccc1)c1ccccc1 (stereo not given) | 16.8 | n | n | n | CHO-K1 ctr=2.8;KCNQ1 pot spec=19.7;KCNQ2 pot conf=29.6;Kir21 spec=n;KCNQ2 W236L MoA=n
CN=C(C)/C(C(=O)OC)=C(/O)c1ccc(Cl)cc1Cl | x | n | x | x
Cc1ccccc1NC(=O)C(C)c1cccc(C(=O)c2ccccc2)c1 (stereo not given) | n | n | n | n | CHO-K1 ctr=116.7;KCNQ1 pot spec=13.0;KCNQ2 pot conf=16.2;Kir21 spec=n;KCNQ2 W236L MoA=n
CC(C(=O)O)n1c2ccccc2c2cnn(C)c(=O)c21 (stereo not given) | n | n | x | x
CCN1CCN(CCCNC(=O)c2ccc(/C=C3/Sc4ccccc4N(Cc4ccccc4F)C3=O)cc2)CC1 | x | n | x | x
CC(=O)OC1=C(C#N)Cn2ccc3cccc1c32 | n | n | 55% | n
CS(=O)(=O)c1ccc(C(=O)N(CCc2ccccc2)Cc2ccccc2)cc1 | x | n | x | x
Cn1cc(CCC(=O)NCCCc2ccccc2)c2ccccc21 | x | n | x | x
C[C@H](NC(=O)N1CCn2c1nc1ccccc12)C(=O)N1CCCCC1 | n | n | x | x
CN(C)C(CNC(=S)Nc1ccccc1Cl)c1cccnc1 (stereo not given) | x | n | x | x
Cc1nn(C)cc1NC(=O)CC12CC3CC(CC(C3)C1)C2 | n | n | x | x
COc1ccc(C[C@H]2CN3C(=NC[C@@H]3Cc3ccc(O)cc3)N2C[C@H](C)NC(=O)c2ccc(C)c(Br)c2)cc1 | x | n | 48.0% | n
CCN(CC(=O)NCc1ccc(Cl)cc1)C(=O)CCOc1ccc(C)cc1 | x | n | x | x
CCc1ccc2c(c1)c(N=NC1=NC(=O)CS1)c(O)n2CC | 9.7 | n | n | 224% | CHO-K1 ctr=n;KCNQ1 pot spec=n;KCNQ2 pot conf=28;Kir21 spec=n;KCNQ2 W236L MoA=n
O=C1CCC(C(=O)N2CCCCCC2)CN1Cc1cccc(C(F)(F)F)c1 (stereo not given) | x | n | x | x
S=C(NCc1ccccc1)Nc1ccc(Cl)cc1 | n | n | x | x
COc1ccccc1NC(=S)NCCc1c[nH]c2ccccc12 | n | n | 72% | n
CC(Oc1ccc(Cl)cc1Cl)C(=O)NN=C1CCN(C)CC1 (stereo not given) | n | n | x | x
COc1ccnc2c1c(=O)n(Cc1ccccc1Cl)c(=O)n2C | x | n | x | x
C=CCn1c(COc2ccccc2)nnc1SCc1ccc(C#N)cc1 | x | n | 45% | 69%
CN(C(=O)COc1cc(=O)n(C)c2ccccc12)c1ccc(Cl)cc1 | x | n | x | x
CCOC(=O)N1CCN(C(=O)c2ccc3c(c2)NC(=O)/C(=C\c2cccc(C)c2)S3)CC1 | n | n | x | x
COc1ccc(-c2c[n+](CC(=O)OC3CC(C)CCC3C(C)C)c3n2CCC3)cc1 (stereo not given) | n | n | x | x
CC(C)CC(=O)/C(=C\c1ccc(Cl)cc1Cl)n1cncn1 | n | -5.61 | 44.5% | n
